RTF Ca sens inh – cardiac RTF calcium sensitivity inhibitors, primary screen, biochemical, IANBD-TnC fluorescence, EC70 calcium. Troponin I, cardiac muscle (Homo sapiens) + Troponin T, cardiac muscle (Homo sapiens) + …. IANBD-labeled cardiac RTF, Ca2+ fluorescence. inhibition, % at 7.15 µM. 340,000 tested, 0.12% active;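 active means inhibition above the mean inhibition of all tested compounds plus 3 SD, cut at about 17% in these data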;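 further: assay run at fixed EC70 calcium of 1.6 mM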
IDE cell activ – human IDE activators in live cells, primary screen, fluorescence polarization, HEK cells, FAbeta-B substrate. Insulin-degrading enzyme (Homo sapiens), P14735. FAbeta-B cleavage; 0% vehicle, 100% cell-free pure enzyme wells. activation, % at 5.96 µM. 340,000 tested, 0.073% active. AID 493087, 2011;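 active means activation above the mean of all tested compounds plus 3 SD, set per screening campaign, cut at about 17% in these data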
Target sequence (P14735 whole entry, looked up): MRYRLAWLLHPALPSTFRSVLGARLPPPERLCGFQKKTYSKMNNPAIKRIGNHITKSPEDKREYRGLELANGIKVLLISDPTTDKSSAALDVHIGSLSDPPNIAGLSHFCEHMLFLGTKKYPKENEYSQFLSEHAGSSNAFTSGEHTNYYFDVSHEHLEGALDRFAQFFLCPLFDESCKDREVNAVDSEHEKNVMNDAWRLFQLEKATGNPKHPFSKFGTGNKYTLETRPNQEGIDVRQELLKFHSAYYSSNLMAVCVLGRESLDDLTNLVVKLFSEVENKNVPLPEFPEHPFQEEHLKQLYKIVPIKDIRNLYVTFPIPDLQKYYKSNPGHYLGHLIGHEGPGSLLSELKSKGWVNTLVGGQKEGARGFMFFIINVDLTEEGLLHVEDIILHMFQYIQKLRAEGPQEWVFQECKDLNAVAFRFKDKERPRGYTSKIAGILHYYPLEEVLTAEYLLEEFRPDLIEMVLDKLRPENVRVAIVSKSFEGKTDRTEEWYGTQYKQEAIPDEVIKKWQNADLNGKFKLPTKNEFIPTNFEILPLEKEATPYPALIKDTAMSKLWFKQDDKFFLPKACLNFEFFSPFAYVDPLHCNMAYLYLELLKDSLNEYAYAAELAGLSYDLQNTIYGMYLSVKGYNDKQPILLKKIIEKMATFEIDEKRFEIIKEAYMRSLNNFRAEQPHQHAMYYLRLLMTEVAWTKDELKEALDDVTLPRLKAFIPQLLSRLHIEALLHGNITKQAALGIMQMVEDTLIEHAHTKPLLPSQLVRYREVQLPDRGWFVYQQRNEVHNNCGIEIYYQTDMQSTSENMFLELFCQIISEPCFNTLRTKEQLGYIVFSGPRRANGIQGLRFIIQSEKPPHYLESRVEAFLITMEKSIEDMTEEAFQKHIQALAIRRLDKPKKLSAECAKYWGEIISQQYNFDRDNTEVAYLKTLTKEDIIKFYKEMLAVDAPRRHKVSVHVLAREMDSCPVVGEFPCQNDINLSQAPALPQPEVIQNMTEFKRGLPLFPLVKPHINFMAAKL
RTF Ca sens act – cardiac RTF calcium sensitivity activators, primary screen, biochemical, IANBD-TnC fluorescence, EC20 calcium. IANBD-labeled TnC RTF fluorescence at EC20 calcium; 0% EC20 calcium, 100% full calcium. activation, % at 7.2 µM. 340,000 tested, 0.24% active;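 active means activation above the mean over all tested compounds plus 3 SD, cut at about 30% in these data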;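 further: rise in fluorescence read as greater calcium sensitivity of cardiac thin filaments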
CRFBP-R2 block – antagonists of CRF-BP/CRF-R2 complex, primary screen, cell-based, HEK293, calcium dye fluorescence, uHTS | inhibition, % at 11.8 µM | 350,000 tested, 0.59% active | AID 588475, 2011 | CRF-induced calcium fluorescence;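 active means inhibition of the ligand-induced calcium signal above about 50% at the single tested concentration, limit read from the data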
IDE cell inh – human IDE inhibitors in live cells, primary screen, fluorescence polarization, HEK cells, FAbetaB substrate; Insulin-degrading enzyme (Homo sapiens), P14735; FAbetaB cleavage; inhibition, % at 5.59 µM; 320,000 tested, 0.41% active;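 active means percent inhibition above the average of all tested compounds plus 3 SD, set per screening campaign, cut at about 16% in these data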;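 further: IDE supplied by intact live HEK cells; FP after avidin binding of uncleaved biotin substrate so inhibition keeps polarization high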
CRFR2-BP ag – agonists of CRF-BP/CRF-R2 complex, primary screen, cell-based, HEK293, calcium dye fluorescence, uHTS; CRF-binding protein / CRF receptor 2 complex (human); activation, % at 13.2 µM; 350,000 tested, 0.46% active; AID 588473, 2011; calcium dye fluorescence (FLIPR); percent of saturating CRF peptide response;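 active means activation of at least 50%, plus an integration ratio under a set limit after plate pattern correction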
Large screens that a line does not name were inactive. Shown are actives, neighbours in structure and some others; about 1.5% of the full set was active somewhere.

C=CCn1c(O)c(N=NC(=O)OCC)c2ccccc21	none
COCCNC(=O)CN(CC1CCCO1)C(=O)CCC(=O)Nc1ccccn1 (centres undefined)	CRFBP-R2 block 57
COc1cccc2cc(-c3nnc(-c4ccccc4)o3)c(=O)oc12	CRFBP-R2 block 90.1
CCOC(=O)C1(Cc2ccccc2)CCCN(S(=O)(=O)N(C)C)C1 (centres undefined)	none
O=C1CSC(c2cccc(F)c2)N1c1c(F)cccc1F (centres undefined)	none
COc1cccc(CNC(=O)c2ccccc2NC(=O)C2=C(C)OCCS2)c1OC	none
Cc1ccc(S(=O)(=O)N(Cc2ccccc2)c2ccccc2C(=O)NCc2ccco2)cc1	CRFBP-R2 block 70.9
O=C(NCc1ccc2c(c1)OCO2)c1c(F)c(F)c(F)c(F)c1F	CRFBP-R2 block 61.4
COC(=O)c1ccc(NC(=O)CN2C(=O)CSC2=O)cc1	none
CCOc1ccccc1NC(=O)CSc1nncc2ccccc12	none
COc1cc(OC)c(NC(=O)c2cc3ccccc3cc2O)cc1Cl	RTF Ca sens act 32 (no result: IDE cell inh)
O=C(CCN1CCCCC1=O)NC1CCCN(Cc2ccc(Cl)cc2)C1 (centres undefined)	CRFBP-R2 block 89
O=C1CC(Nc2cc(=O)[nH]c(=O)[nH]2)C(=O)N1c1ccccc1Cl (centres undefined)	CRFBP-R2 block 82.3
COc1ccc(NC(=O)c2cc(-c3ccccc3OC)on2)cc1	CRFBP-R2 block 54.5
N#C/C(=C(/O)COc1ccccc1)c1nc2ccccc2s1	none
CC(=O)NC(=S)NNC(=O)CCc1ccccc1	none
O=C(Nc1ncc([N+](=O)[O-])s1)c1cccc([N+](=O)[O-])c1	CRFBP-R2 block 70, CRFR2-BP ag 66
CCCCCCc1cc2cc(C(=O)Nc3ccccc3OC)c(=O)oc2cc1O	CRFR2-BP ag 102.0
CCCc1nnc(NC(=O)Cn2c(=O)oc3ccccc32)s1	none
COc1ccc(Cl)cc1C(=O)NNC(=S)NC(=O)c1ccc(F)c(F)c1	CRFBP-R2 block 62.2, CRFR2-BP ag 142.0
COc1ccc(C2=C/C(=C/c3cccnc3)C(=O)O2)cc1OC	CRFR2-BP ag 144.0
CCCCC1(C)OC(=O)C(=Cc2ccc(N(CC)CC)cc2)C(=O)O1 (centres undefined)	CRFR2-BP ag 59
CN(Cc1cccnc1)C(=O)CCCc1c[nH]c2ccccc12	none
Cc1cccn2c(=O)nc(SCC(=O)N3CCN(c4ccccc4)CC3)nc12	none
CC1CCCCC12NC(=O)N(CC(=O)Nc1ccc(Cl)c(S(=O)(=O)N3CCOCC3)c1)C2=O (centres undefined)	none (no result: IDE cell inh)
COCCN(C(=O)COC(=O)CCSc1ccc(F)cc1)c1c(N)n(Cc2ccccc2)c(=O)[nH]c1=O	none
CCCCCCc1cc2cc(S(=O)(=O)c3ccc(F)cc3)c(=O)oc2cc1O	CRFR2-BP ag 54.2
CN1CCN(S(=O)(=O)c2cccc(C#N)c2)C(c2ccccc2)C1 (centres undefined)	none (no result: IDE cell inh)
CCOC(=O)C1CCN(c2nc3cc(OC)ccc3cc2C#N)CC1	CRFBP-R2 block 57
COCCn1c2nc(=O)n(-c3ccccc3)c(=O)c-2nc2ccccc21	CRFR2-BP ag 194.2 (no result: RTF Ca sens inh, IDE cell activ, RTF Ca sens act, IDE cell inh)
CCN(Cc1ccc2c(c1)OCCO2)C(=O)CN1C(=O)NC2(CCc3ccccc32)C1=O (centres undefined)	none
NC(=O)c1ccsc1NC(=O)COC(=O)c1cc(Cl)ccc1O	none
O=C(NC1=C(Nc2ccc(Cl)cc2)C(=O)c2ccccc2C1=O)c1ccccc1	none
O=C(COc1ccc2ccccc2c1)N1CCN(C(=O)c2ccc([N+](=O)[O-])cc2)CC1	CRFBP-R2 block 72
O=C(Cn1c2c(c(=O)n3ncnc13)CCC2)N/N=C/c1ccc(Cl)cc1	none
CCOC(=O)/C=C1/SCC(=O)N1CC(=O)c1ccc[nH]1	none (no result: IDE cell inh)
NC(=O)c1cc(S(=O)(=O)NCc2ccc(Br)cc2)cs1	none
